This passage reports growth results from PubChem BioAssay (NCI).

Among the test systems are NCI-H23 lung; NCI-H226 lung; NCI-H322M lung; HOP-62 NSCLC; HOP-92 NSCLC; NCI-H522 lung; A549/ATCC NSCLC; 786-0 renal; COLO 205 colon; DU-145 prostate; K-562 leukemia; MALME-3M melanoma; MDA-MB-231 breast; RXF 393 renal; SF-268 CNS; SF-295 CNS; SF-539 CNS; UACC-257 melanoma; M14 melanoma.
Holding throughout (assay): NCI-60 one-dose screen, 48 h (100 = growth as untreated, 0 = no growth, -100 = all killed)
Holding throughout (settings): 10 µM unless noted

The panel holds about 83,000 compounds, 20% with a hit somewhere; the sample as a whole holds those more often.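 Treatment: one concentration, 48 hours, 96-well format. Scoring: percent growth, with anything below 10 considered active.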 Unmarked numbers belong to inactive results. The source made the active and inactive calls.

Consider `Nc1nc(-c2cc3c(cc2Cl)NC(=O)/C3=C/c2ccccc2)cs1`, for which the growth with NCI-H23 lung was 56.5%; in the assay with NCI-H226 lung, 71.8%; in the assay with NCI-H322M lung, 70.1%; in the assay with HOP-62 NSCLC, 78.6%; in the assay with HOP-92 NSCLC it was 81.2%; in the assay with NCI-H522 lung, 27.5%. Also, the growth in the assay with A549/ATCC NSCLC was 61.5%; in the assay with 786-0 renal it was 83.9%; with COLO 205 colon, 81.3%; with DU-145 prostate, 51.6%; with K-562 leukemia, 3.89% (active); with MALME-3M melanoma it was 97.1%. Moreover, the growth in the assay on MDA-MB-231 breast is 37.3%; in the assay with RXF 393 renal, 63.3%; in the assay with SF-268 CNS, 52.1%; in the assay on SF-295 CNS, 70%; in the assay on SF-539 CNS, 81.5%; with UACC-257 melanoma, 80.1%. In the assay with M14 melanoma, the growth was 60.6%.
Regarding `O=C(CSc1nnc(-c2cc3c([nH]c4ccccc43)c(-c3cccc(O)c3)n2)n1-c1ccccc1)c1ccccc1`, the growth with NCI-H23 lung was 80.2%; with NCI-H226 lung, 93.4%; in the assay on NCI-H322M lung it was 89.7%; in the assay on HOP-62 NSCLC, 59.3%; in the assay on HOP-92 NSCLC, 67.6%; in the assay with NCI-H522 lung it was 23%. The growth in the assay on A549/ATCC NSCLC is 69.9%; with 786-0 renal, 18.8%; with COLO 205 colon, 105%; in the assay with DU-145 prostate, 47.8%; in the assay with K-562 leukemia it was 21.8%; in the assay on MALME-3M melanoma, 55.4%. Further, the growth is 78% in the assay with MDA-MB-231 breast; -11.4% (active) with RXF 393 renal; 63.1% in the assay with SF-268 CNS; 16.8% in the assay with SF-295 CNS; 33.1% in the assay with SF-539 CNS; 93.3% with UACC-257 melanoma. Moreover, in the assay on M14 melanoma, the growth was 30%.
For `O=S(c1ccccc1)c1ccc2nnnn2n1` (configuration not stated), the growth in the assay on NCI-H23 lung is 100%; with NCI-H226 lung it was 103%; in the assay on NCI-H322M lung it was 98.7%; with HOP-62 NSCLC it was 108%; with HOP-92 NSCLC, 101%; in the assay on NCI-H522 lung, -17.6% (active). For the same compound, the growth with A549/ATCC NSCLC was 99.9%; in the assay on 786-0 renal it was 104%; with COLO 205 colon, 98%; with DU-145 prostate, 105%; in the assay on K-562 leukemia it was -9.22% (active); in the assay with MALME-3M melanoma, 103%. In addition, the growth in the assay with MDA-MB-231 breast was 104%; with RXF 393 renal, 117%; in the assay on SF-268 CNS, 97.1%; in the assay on SF-295 CNS, 102%; with SF-539 CNS it was 102%; in the assay with UACC-257 melanoma, 99.6%. Moreover, in the assay on M14 melanoma, the growth was 99%.
Take `O=C(Nc1ccc(-n2ccc3c(NC(=O)c4ccccc4)ncnc32)cc1)c1cccc(C(F)(F)F)c1`: the growth is 80.6% in the assay with NCI-H23 lung; 70.8% in the assay with NCI-H226 lung; 62.9% in the assay with NCI-H322M lung; 71.5% in the assay on HOP-62 NSCLC; 81.2% with HOP-92 NSCLC; 45.4% in the assay on NCI-H522 lung. The growth in the assay with A549/ATCC NSCLC was 32.7%; with 786-0 renal, 56.2%; in the assay with COLO 205 colon, 51.9%; with DU-145 prostate it was 35.1%; with K-562 leukemia it was 28.7%; in the assay with MALME-3M melanoma it was 77.3%. Moreover, the growth is 51.5% with MDA-MB-231 breast; 43.9% in the assay with RXF 393 renal; 38.9% in the assay on SF-268 CNS; 33.2% in the assay with SF-295 CNS; 35.5% in the assay on SF-539 CNS; 60.8% with UACC-257 melanoma. Besides, the growth in the assay on M14 melanoma is 30.9%.
Take `S=c1[nH]nc(Cn2c3ccccc3c3ccncc32)o1`: the growth with NCI-H23 lung was 107%; with NCI-H226 lung, 107%; in the assay with NCI-H322M lung, 106%; in the assay on HOP-62 NSCLC, 95.1%; in the assay with HOP-92 NSCLC, 109%; in the assay with NCI-H522 lung it was 91.3%. Moreover, the growth with A549/ATCC NSCLC was 90.7%; with 786-0 renal it was 99.2%; in the assay with DU-145 prostate, 108%; with MALME-3M melanoma, 100%; with MDA-MB-231 breast it was 100%; with RXF 393 renal it was 112%. Besides, the growth with SF-268 CNS was 103%; in the assay on SF-295 CNS, 108%; in the assay on SF-539 CNS, 101%; in the assay on UACC-257 melanoma, 89.7%; in the assay with M14 melanoma, 101%.
`COc1ccc(CCNC=O)cc1OC`: the growth in the assay with NCI-H23 lung was 101%; with NCI-H226 lung, 89.1%; in the assay with NCI-H322M lung it was 96.4%; with HOP-62 NSCLC it was 107%; in the assay on HOP-92 NSCLC, 93.4%; in the assay on NCI-H522 lung, 131%. The growth was 107% in the assay with A549/ATCC NSCLC; 99.2% in the assay on 786-0 renal; 96.3% in the assay on COLO 205 colon; 102% with DU-145 prostate; 115% in the assay on K-562 leukemia; 90% in the assay on MALME-3M melanoma. The growth with MDA-MB-231 breast was 112%; in the assay with RXF 393 renal, 87.9%; in the assay with SF-268 CNS, 104%; in the assay with SF-295 CNS, 103%; in the assay with SF-539 CNS, 91.5%; in the assay on UACC-257 melanoma it was 108%. Besides, the growth in the assay on M14 melanoma is 100%.
Regarding `OC[C@@H](O)C(O[C@@H]1O[C@H](CO)[C@H](O)[C@H](O)[C@H]1O)[C@H](O)[C@@H](O)CO` (some centres not stated), the growth in the assay with NCI-H23 lung was 98.3%; with NCI-H226 lung it was 103%; in the assay with NCI-H322M lung, 96%; with HOP-62 NSCLC, 96.7%; in the assay on HOP-92 NSCLC, 82.1%; in the assay with NCI-H522 lung, 95.7%. Moreover, the growth with A549/ATCC NSCLC is 110%; with 786-0 renal it was 106%; in the assay on COLO 205 colon, 110%; in the assay with DU-145 prostate, 111%; in the assay on K-562 leukemia, 104%; in the assay with MALME-3M melanoma, 97.6%. The growth in the assay on MDA-MB-231 breast was 97.3%; with RXF 393 renal, 108%; with SF-268 CNS, 109%; with SF-295 CNS it was 96.1%; with SF-539 CNS, 101%; in the assay on UACC-257 melanoma it was 106%. In addition, in the assay with M14 melanoma, the growth is 99.9%.
For `C=C1C(=O)O[C@H]2[C@H]1CC/C(COC(=O)OC/C1=C/CC[C@@]3(C)O[C@H]3[C@H]3OC(=O)[C@@H](CN(C)C)[C@@H]3CC1)=C\CC[C@@]1(C)O[C@@H]21`, the growth with NCI-H23 lung was 47.6%; with NCI-H226 lung, -49.6% (active); in the assay on NCI-H322M lung, 88%; with HOP-62 NSCLC, 89.2%; in the assay on HOP-92 NSCLC, -51.8% (active); in the assay with NCI-H522 lung, -48.5% (active). Also, the growth with A549/ATCC NSCLC is 73.4%; with 786-0 renal, -49.7% (active); in the assay on COLO 205 colon, -43.2% (active); in the assay with DU-145 prostate it was 15.3%; with K-562 leukemia, 1.85% (active); in the assay with MALME-3M melanoma it was -34.7% (active). The growth was -10.4% (active) with MDA-MB-231 breast; -81.5% (active) in the assay on RXF 393 renal; 63.1% in the assay on SF-268 CNS; 94.7% in the assay with SF-295 CNS; -12.1% (active) in the assay with SF-539 CNS; -28% (active) in the assay with UACC-257 melanoma. Besides, in the assay on M14 melanoma, the growth was -22.9% (active).
With `CS(=O)(=O)OCC(COS(C)(=O)=O)C(c1ccccc1)c1ccccc1`, the growth was 96.9% in the assay with NCI-H23 lung; 103% in the assay with NCI-H226 lung; 97.9% in the assay on NCI-H322M lung; 91.2% in the assay with HOP-62 NSCLC; 85.2% in the assay on HOP-92 NSCLC; 95.4% in the assay on NCI-H522 lung. Also, the growth with A549/ATCC NSCLC is 92.3%; in the assay on 786-0 renal, 99.4%; with COLO 205 colon, 124%; with DU-145 prostate, 129%; in the assay on K-562 leukemia, 101%; with MALME-3M melanoma, 99.7%. Besides, the growth is 96.5% with MDA-MB-231 breast; 97.4% with RXF 393 renal; 109% in the assay on SF-268 CNS; 97.2% with SF-295 CNS; 118% with SF-539 CNS; 111% with UACC-257 melanoma. Also, in the assay on M14 melanoma, the growth was 106%.
On to `COC(=O)c1ccc(NC(N)=NCC(C)(C)COc2ccc(C(F)(F)F)cc2)nc1`, for which the growth with NCI-H23 lung was 33.6%; with NCI-H226 lung, 50.7%; with NCI-H322M lung, 65.9%; in the assay with HOP-62 NSCLC, 76.6%; in the assay with HOP-92 NSCLC it was 47.1%; in the assay with NCI-H522 lung, 37.2%. Besides, the growth with A549/ATCC NSCLC was 56.1%; with 786-0 renal, 70.9%; in the assay on COLO 205 colon, -76.7% (active); in the assay on DU-145 prostate it was 68.8%; in the assay on K-562 leukemia, -31.8% (active); in the assay with MALME-3M melanoma it was 82.4%. The growth was 48.8% with MDA-MB-231 breast; 70.7% with RXF 393 renal; 66.8% with SF-268 CNS; 57.1% in the assay on SF-295 CNS; 82.6% in the assay on SF-539 CNS; 62.4% in the assay on UACC-257 melanoma. Further, the growth in the assay on M14 melanoma is 55.6%.
As to `CCCCCCCCCCCCCCCCCCNCc1ccc(Cl)cc1`, the growth with NCI-H23 lung is -65.4% (active); in the assay with NCI-H226 lung it was 4.03% (active); in the assay on NCI-H322M lung, 9.39% (active); in the assay with HOP-62 NSCLC, -77.7% (active); in the assay with HOP-92 NSCLC, -78% (active); in the assay with NCI-H522 lung it was -82.5% (active). The growth with A549/ATCC NSCLC was -80.7% (active); in the assay on 786-0 renal, -75.1% (active); in the assay on COLO 205 colon, -83.9% (active); with DU-145 prostate it was -91.3% (active); in the assay on K-562 leukemia, -65.7% (active); with MALME-3M melanoma it was -57.6% (active). The growth is -72.9% (active) in the assay on MDA-MB-231 breast; -74.4% (active) in the assay on RXF 393 renal; -63.5% (active) in the assay on SF-268 CNS; -46.8% (active) in the assay with SF-295 CNS; -88.1% (active) with SF-539 CNS; 38.9% in the assay with UACC-257 melanoma. Further, the growth in the assay with M14 melanoma was -72.2% (active).
